This passage reports inhibition results from PubChem BioAssay.

Molecules are shown by their SMILES. Unmarked numbers belong to inactive results. How the calls were made is not given here.

A word on the inhibition: it is the relative decrease from the control value, in per cent.

In this assay the target is L-lactate dehydrogenase (Plasmodium falciparum (isolate CDC / Honduras)) (UniProt Q27743). Briefly: PfLDH activity inhibition – cell lysate, 3D7 strain, counter-screen for P. falciparum growth inhibition project (AID 2304).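 Further: 0% = vehicle and 100% = reference inhibitor.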 The note with it: P. falciparum 3D7 crude extract, LDH APAD/NBT absorbance; at 2 µM; stronger effect = higher value.
Sequence of L-lactate dehydrogenase (Plasmodium falciparum (isolate CDC / Honduras)) (Q27743 whole entry, looked up): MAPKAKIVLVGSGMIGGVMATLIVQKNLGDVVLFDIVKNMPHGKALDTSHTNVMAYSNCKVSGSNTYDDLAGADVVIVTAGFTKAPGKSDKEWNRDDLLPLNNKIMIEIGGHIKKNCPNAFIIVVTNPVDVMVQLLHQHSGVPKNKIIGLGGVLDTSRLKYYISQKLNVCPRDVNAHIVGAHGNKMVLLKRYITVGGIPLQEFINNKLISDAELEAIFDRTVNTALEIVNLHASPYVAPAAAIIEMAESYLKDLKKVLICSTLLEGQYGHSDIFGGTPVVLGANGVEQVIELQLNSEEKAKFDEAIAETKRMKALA
As for `O=C(Nc1ccc(-c2nc3ccccc3[nH]2)cc1)c1ccc(-c2cccc([N+](=O)[O-])c2)o1`, the inhibition is -2%.
As to `Cc1cc(Nc2ccc(C(C)(C)C)cc2)c2[nH]ncc2n1`, the inhibition was 0%.
`O=S(=O)(NCCN1CCCC1)c1ccc(-c2ccc(CNCc3ccsc3)cc2)cc1`: the inhibition was -5%.
Take `CCCCN(CCCC)Cc1cc2ccccc2cc1O`: the inhibition is -6%.
Consider `Cc1cccc2[nH]c(-c3ccc(-c4cccc(NC(=O)C(C)CN5CCN(C)CC5)c4)cc3)nc12` (stereo not given), for which the inhibition was 3%.
For the compound `COc1ccc2nccc(NN=Cc3ccc(F)cc3)c2c1`, the inhibition is -2%.
With `CN1C(C)(C)CC(NC(=O)c2ccc(-c3nc4cc(Cl)c(Cl)cc4[nH]3)cc2)CC1(C)C`, the inhibition is 4%.
For `COc1ccc(CNCCCCCNCc2ccc(Cl)c(Cl)c2)cc1Cl`, the inhibition was 0%.
Turning to `COc1c(C2CCN(CCCCNC(=O)c3cc(-c4ccc(Cl)cc4)sc3C)CC2)ccc2c1CCCC2`, the inhibition was 2%.
Take `COc1cc2c(c(OC)c1[N+](=O)[O-])C=CC1(O2)N(C)c2ccc([N+](=O)[O-])cc2C1(C)C` (stereo not given): the inhibition is -5%.
As to `COc1ccc2nc(C)cc(NN=Cc3ccccc3F)c2c1`, the inhibition is -4%.
Turning to `Cc1noc(C)c1-c1ccc2c(Nc3ccc([N+](=O)[O-])cc3)c(C(N)=O)cnc2c1`, the inhibition was 4%.
Turning to `CCOC(=O)c1ccc(NC(=O)Nc2cccc(-c3ccc(-c4nc5c(C)cccc5[nH]4)s3)c2)cc1`, the inhibition is 4%.
Regarding `Cc1ccc(NS(=O)(=O)c2cccs2)cc1-c1cccc(C(=O)Nc2ccc(F)cc2)c1`, the inhibition was 0%.
As to `Clc1ccc(Nc2nc(NCc3ccccc3)nc(N/N=C/c3ccccn3)n2)cc1`, the inhibition was 3%.
Next, `O=C1CCCN1CCCNCc1ccc(-c2ccc(-c3nc4ccc(F)cc4[nH]3)cc2)cc1`: -3%; `O=C(Nc1cccc(CN2CCCN(Cc3ccccc3)CC2)c1)c1ccc(-c2ccccc2)cc1`: -1%.
Regarding `O=[N+]([O-])c1cccc(CNCC2CCN(CCc3ccccc3)CC2)c1`, the inhibition is -6%.
`O=C(NC1CC1)c1ccc(N2CCC(Cc3ccccc3)CC2)c([N+](=O)[O-])c1`: the inhibition is -1%.
Regarding `O=C(CCNc1ccnc(NCC2CCCCC2)n1)Nc1ccccc1`, the inhibition was -3%.
Take `c1ccc(CNCc2cccc(-c3cccc(-c4nc5ccccc5[nH]4)c3)c2)cc1`: the inhibition was -5%.
Consider `C[C@]12CC3CC(Nc4nc(N5CCOCC5)nc5ccccc45)(C1)C[C@@](C)(C3)C2`, for which the inhibition is -5%.
In the case of `COc1cc2nc(N(C)Cc3cccc(I)c3)nc(N)c2cc1OC`, the inhibition is 1%.
`c1ccc2c(c1)ncn2-c1ccnc(Nc2ccncc2)n1`: the inhibition was -3%.
For `FC(F)(F)c1ccc(CNC2CCN(CC3CCCCC3)CC2)cc1`, the inhibition was -4%.
For the compound `Cc1cc(NCC(c2ccccc2)c2ccccc2)nc(NCc2ccc(C(F)(F)F)cc2)n1`, the inhibition was 2%.
On to `COc1ccc(NC(=O)C2c3ccccc3C(=O)N(C3CCCC3)C2c2cccs2)cc1` (stereo not given), for which the inhibition is -1%.
Next, `COc1cc(C(=O)N2CCN(C(C)C)CC2)ccc1CN(C)CCCCN1CCN(c2cccc(Cl)c2Cl)CC1`: 6%; `CC1(C)N=C(N)N=C(N)N1OCc1cccc(Cl)c1Cl`: -1%; `O=C(NC1CC1)c1ccc(N2CCCCN2CCc2ccccc2)c(C(F)(F)F)c1`: -4%.
For `O=C(NCCCCN1CCC(c2ccc3ccccc3c2O)CC1)c1ccc(NC(=O)c2ccc(Cl)cc2)cc1`, the inhibition was 3%.
For the compound `CN(C)CCOc1ccc2c(c1)OC(C)(C)C=C2c1cccc2ccccc12`, the inhibition is -2%.
For the compound `Oc1cccc2c1CC(NCc1ccccc1)CC2` (stereo not given), the inhibition is 6%.
For `C=CCc1cccc(C)c1OCCCON1C(N)=NC(N)=NC1(C)C`, the inhibition was -8%.
In the case of `COc1cccc2c(NCc3ccccc3)nc(NCCCN3CCCCC3C)nc12` (stereo not given), the inhibition is 2%.
Next, `O=C(Nc1cccc(-c2csc(-c3nc4ccccc4[nH]3)c2)c1)c1ccncc1`: -1%; `CCCc1cc(Cc2cnc(N)nc2N)cc(OCCCCCC(=O)O)c1OC`: 4%; `CCOc1cc(C=NNc2nc3ccccc3[nH]2)ccc1OCc1ccc([N+](=O)[O-])cc1`: -6%.
`Cc1nnc(-c2ccc3ccccc3c2)c2cn(-c3cccc([N+](=O)[O-])c3)nc12`: the inhibition was 3%.
Take `CC(C)(C)c1ccc(CN2CCC(CNC(=O)c3cc(-c4ccccc4C(F)(F)F)cs3)C2)cc1` (stereo not given): the inhibition is -3%.
